From PubChem
The list is not random: actives were taken first. Their share in the collection is about 10%.
Six1-Eya2 inh – inhibitors of human Six1/Eya2 interaction; activity change, % (concentration not given with the values); Q15475+O00167; AlphaScreen GST-Six1/His-Eya2 binding, biochemical; active compounds read low; actives 0.56% (n = 360,000); AID 651725; in the data active means activity change below about -65%; inconclusive means mostly about -30% to -63%; further: on the % scale 0 is the no-effect control and ±100 the full control effect
Target sequence (O00167 whole entry, looked up): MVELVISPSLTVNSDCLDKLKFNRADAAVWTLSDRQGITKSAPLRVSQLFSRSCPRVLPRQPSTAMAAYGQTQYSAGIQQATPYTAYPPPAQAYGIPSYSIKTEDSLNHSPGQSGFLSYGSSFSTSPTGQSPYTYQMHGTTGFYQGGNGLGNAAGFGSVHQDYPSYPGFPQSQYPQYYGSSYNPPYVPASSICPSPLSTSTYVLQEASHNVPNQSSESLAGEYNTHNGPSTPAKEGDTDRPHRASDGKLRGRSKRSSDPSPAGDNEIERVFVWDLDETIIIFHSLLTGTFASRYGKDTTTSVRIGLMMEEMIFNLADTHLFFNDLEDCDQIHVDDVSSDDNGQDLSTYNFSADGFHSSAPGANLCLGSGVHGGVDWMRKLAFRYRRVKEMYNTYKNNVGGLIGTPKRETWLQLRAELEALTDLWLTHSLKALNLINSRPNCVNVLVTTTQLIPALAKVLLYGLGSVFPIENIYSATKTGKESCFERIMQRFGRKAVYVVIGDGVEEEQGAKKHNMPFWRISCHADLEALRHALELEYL
Target sequence (Q15475 whole entry, looked up): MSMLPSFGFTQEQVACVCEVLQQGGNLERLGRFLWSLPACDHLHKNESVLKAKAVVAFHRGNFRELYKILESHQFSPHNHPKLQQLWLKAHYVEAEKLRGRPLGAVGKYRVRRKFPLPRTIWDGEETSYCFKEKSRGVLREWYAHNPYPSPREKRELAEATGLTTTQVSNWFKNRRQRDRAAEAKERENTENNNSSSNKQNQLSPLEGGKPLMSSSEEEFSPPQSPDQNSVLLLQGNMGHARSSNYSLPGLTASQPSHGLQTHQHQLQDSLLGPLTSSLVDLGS
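AlphaScreen luminescence read after one hour at 37 °C in darkness. Pin-transferred compounds met GST-Six1 and His-Eya2 protein (5X stock 250 nM/500 nM) plus glutathione donor and Ni-chelate acceptor beads (5X, 50 ug/mL).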
HP1b binding inh – HP1-beta chromodomain-methylated histone interaction inhibition. Potency, µM (series often up to 114 µM), inactives show at the top dose activity change, negative = inhibition, usual class: inhibitors. AlphaScreen HP1-beta / biotin-H3K9me3 peptide binding. P83916. actives 0.56% (n = 390,000); further: potency means the concentration at half of the fitted maximal effect; nearly all actives have a fitted effect of over 70% in size
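Compound inhibition of the preformed complex between 50 nM HP1-beta and 50 nM biotinylated H3K9me3 peptide was read by AlphaScreen. Buffer was PBS pH 7.4 with 0.01% Tween-20. Incubations ran 30 min at room temperature, with 10 ug/mL donor/acceptor beads.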
BAZ2B inh – inhibitors of human BAZ2B bromodomain; actives 4.4% (n = 360,000); Potency, µM (series often up to 114 µM), inactives show at the highest dose activity change, negative = inhibition, hits mostly inhibitors; AlphaScreen BAZ2B-H3K14Ac peptide displacement; further: potency means the concentration at half of the fitted maximal effect; on the % scale 0 is the no-effect control and ±100 the full control effect; nearly all actives have a fitted effect of over 60% in size
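Complex of BAZ2B and biotin-H3K14Ac (50 nM apiece) forms over 30 min at RT, then faces library compounds up to 110 uM for another 30 min; AlphaScreen beads added, 20 min dark incubation, luminescence read.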
G9a inh – inhibitors of human histone lysine methyltransferase G9a; Q96KQ7; G9a H3K9 monomethylation, AlphaScreen, 2 h; Potency, µM (series often up to 102 µM), without a hit: top-dose activity, negative = inhibition, actives largely listed as inhibitors; actives 8.8% (n = 350,000); further: potency means the concentration at half of the fitted maximal effect; on the % scale 0 is the no-effect control and ±100 the full control effect; nearly all actives have a fitted effect of over 75% in size
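AlphaScreen read-out: biotin-H3K9 peptide (500 nM) methylation by 20 nM enzyme with 20 uM SAM, 2 h at room temperature after 15 min compound preincubation; anti-monomethyl H3K9 antibody plus donor/acceptor beads, 10 min dark.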
JMJD2A Tudor inh – inhibitors of human JMJD2A Tudor domain; O75164; AlphaScreen JMJD2A-Tudor / H3K4me3 peptide binding; Potency, µM (top dose mostly 114 µM), for inactives: top-dose activity change, negative = inhibition, most hits filed as inhibitors; actives 4.4% (n = 390,000); AID 504339; further: potency means the concentration at half of the fitted maximal effect; on the % scale 0 is the no-effect control and ±100 the full control effect; nearly all actives have a fitted effect of over 50% in size
CtBP-E1A blk – inhibitors of CtBP/E1A interaction; actives 0.49% (n = 340,000); activity change, % (no concentration beside the values); AlphaScreen GST-E1A/His-CtBP binding, 1536-well; active compounds read low; AID 651724; in the data active means activity change below about -65%; inconclusive means mostly about -30% to -63%; further: on the % scale 0 is the no-effect control and ±100 the full control effect
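GST-E1A and His-tagged CtBP (125 nM each as 5X stock) were preincubated with pin-transferred compound for 2 h at 37 °C in the dark, then glutathione donor and nickel acceptor beads were added for 1 h before AlphaScreen reading.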
* hit, by the source's call; [ ] = dose if it differs, or a comment. Unless noted, the call rests on the fitted dose curve; in most records, active means well fitted inhibition curve with a large enough effect; inconclusive means small, poorly fitted or top-dose-only effect; inactive means no such curve, though single readings can be large or run the other way.

`COCc1nnc(NC(=O)C2CCN(C(=O)c3ccco3)CC2)s1` gave Six1-Eya2 inh -1, HP1b binding inh -16%, BAZ2B inh -2%, G9a inh 13µM*, JMJD2A Tudor inh 13% and CtBP-E1A blk -4.
CCc1ccc2occ(CC(=O)Nc3c(C(=O)c4ccccc4)oc4ccccc34)c2c1 was read as HP1b binding inh 58%, BAZ2B inh 16%, G9a inh 13%[59 µM] and JMJD2A Tudor inh 47%.
CCc1cccc(NC(=O)CSc2ncc3c(n2)-c2ccccc2N(Cc2ccccc2C)S3(=O)=O)c1 was read as HP1b binding inh 39%, BAZ2B inh 23%, G9a inh 17%[59 µM] and JMJD2A Tudor inh -5%.
For O=C(CN1C(=O)c2ccccc2C1=O)c1ccccc1 the results were Six1-Eya2 inh -2, HP1b binding inh 27%, BAZ2B inh 12%, G9a inh 19%[12.7 µM], JMJD2A Tudor inh 12% and CtBP-E1A blk 4.
Screening CCC(=O)N1CCc2cc(Br)cc(S(=O)(=O)N3CCCC(C(=O)Nc4ccc(C(C)C)cc4)C3)c21 (configuration not stated) returned HP1b binding inh 6%, BAZ2B inh 2%, G9a inh -30%[59 µM] and JMJD2A Tudor inh -26%.
Screening CCC1C(=O)N(c2nc(C)cc(C)n2)N=C1C (configuration not stated) returned Six1-Eya2 inh 1, HP1b binding inh 31%, BAZ2B inh inconclusive, G9a inh 20µM*, JMJD2A Tudor inh 11µM* and CtBP-E1A blk 8.
Screening CCOC(=O)c1c(N)n(-c2ccc(Cl)c(Cl)c2)c2nc3ccccc3nc12 returned HP1b binding inh 31%, BAZ2B inh 0%, G9a inh 8%[59 µM] and JMJD2A Tudor inh -2%.
For CCn1c(C)nc2cc(C(=O)NNC(=S)NC(=O)c3ccccc3)ccc21 the results were Six1-Eya2 inh -1, HP1b binding inh 31%, BAZ2B inh -1%, G9a inh 18µM* and JMJD2A Tudor inh -22%.
`COCCCNC(=O)c1sc2nc3n(c(=O)c2c1C)CCC3` gave HP1b binding inh 32%, BAZ2B inh -1%, G9a inh -17%[59 µM] and JMJD2A Tudor inh -10%.
CCS(=O)(=O)c1nc(S(=O)(=O)c2ccc(C)cc2)c(NCc2ccccc2Cl)s1 was read as HP1b binding inh 54%, BAZ2B inh 2%, G9a inh 9%[59 µM] and JMJD2A Tudor inh -15%.
CC(C)(C)NC(=O)C1CCN(c2nc3ccccc3nc2C(F)(F)F)CC1 was read as HP1b binding inh 32%, BAZ2B inh 1%, G9a inh -1%[59 µM] and JMJD2A Tudor inh -10%.
For O=C(O)c1ccc(C(=O)Nc2cccc3cccnc23)cc1 the results were HP1b binding inh -15% and JMJD2A Tudor inh inconclusive.
For CNC(=O)c1cnc2sc(N3CCC(C)CC3)nn2c1=O the results were HP1b binding inh 8%, BAZ2B inh -5%, G9a inh -3%[59 µM] and JMJD2A Tudor inh -29%.
For CCOC(=O)c1cc(S(=O)(=O)Nc2cc(F)ccc2C)[nH]n1 the results were HP1b binding inh 20%[57 µM], BAZ2B inh inconclusive, G9a inh 18µM* and JMJD2A Tudor inh -29%.
Screening CC(=O)NS(=O)(=O)c1ccc(NC(=O)/C=C/c2ccco2)cc1 returned Six1-Eya2 inh 12, HP1b binding inh 10%, BAZ2B inh -22%, G9a inh 45µM*, JMJD2A Tudor inh -17% and CtBP-E1A blk 7.
Screening CCc1ccc(OCCn2ccnc2)cc1 returned Six1-Eya2 inh -6, HP1b binding inh inconclusive, BAZ2B inh inconclusive, G9a inh 22µM*, JMJD2A Tudor inh 28µM* and CtBP-E1A blk 2.
`COC(=O)CCC(=O)c1oc2ccc(Br)cc2c1N` gave Six1-Eya2 inh -2, HP1b binding inh 12%, BAZ2B inh 7%, G9a inh -8%[59 µM], JMJD2A Tudor inh -5% and CtBP-E1A blk -7.
For CCCCn1c(N)c(N(CCOC)C(=O)c2cc(-c3ccc(F)cc3)nc3ccccc23)c(=O)[nH]c1=O the results were Six1-Eya2 inh -7, HP1b binding inh 36%, BAZ2B inh 2%, G9a inh 45µM*, JMJD2A Tudor inh -10% and CtBP-E1A blk 1.
Screening NC1=NC(=O)/C(=C/c2cccc(-c3ccc(S(N)(=O)=O)cc3)c2)S1 returned Six1-Eya2 inh 2, HP1b binding inh 12%, BAZ2B inh inconclusive, G9a inh 35µM*, JMJD2A Tudor inh -23% and CtBP-E1A blk 4.
Screening CC(=O)c1c(C)nc(-c2ccc(OCC(=O)Nc3ccc(F)cc3)cc2)n1O returned Six1-Eya2 inh 2, HP1b binding inh 23%, BAZ2B inh -26%, G9a inh 18µM*, JMJD2A Tudor inh -13% and CtBP-E1A blk -7.
Screening Nc1ccc(S(=O)(=O)NNC(=O)C(=O)NNc2ccccc2)cc1 returned Six1-Eya2 inh -6, HP1b binding inh 23%, BAZ2B inh -39%, G9a inh 1.8µM*, JMJD2A Tudor inh -4% and CtBP-E1A blk 6.
For COc1cccc(NC(=O)c2oc3ccccc3c2NC(=O)COc2ccccc2C)c1 the results were HP1b binding inh 31%, BAZ2B inh -2%, G9a inh -48%[59 µM] and JMJD2A Tudor inh -15%.
COc1ccc(CN2CCCC(C(=O)N3CCc4ccccc4C3)C2)cc1OC (configuration not stated) was read as Six1-Eya2 inh 0, HP1b binding inh -7%, BAZ2B inh 89µM*, G9a inh inconclusive, JMJD2A Tudor inh 22µM* and CtBP-E1A blk -10.
